These results are taken from PubChem BioAssay (NCI).

The panel holds about 79,000 compounds, 15% with a hit somewhere; the sample as a whole holds those more often. Values without a mark were called inactive. The source made the active and inactive calls. Cut-off read from the data, not from the text of the source: active = growth inhibition above about 70%; inactive = the rest.

Assay [1] in a line: NCI Yeast Anticancer Drug Screen. Data for the rad50 strain (AID 155).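 Note: 0% = growth of vehicle-only cultures of the same strain.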 To be noted: S. cerevisiae rad50 strain growth inhibition; at 50.0 µM; hits give high values. Summed up: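 Growth of the mutant yeast was measured after compound exposure and referenced to vehicle-treated cultures.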
Assay [2] in a line: NCI Yeast Anticancer Drug Screen. Data for the mec2-1 strain (AID 157). Particulars: S. cerevisiae mec2-1 strain, at 50.0 µM, hits give high values. In short, it runs like this:
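Compounds were applied to mec2-1 yeast cells. Their growth was then compared with that of vehicle-treated cultures to give growth inhibition.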

A short description of assay [3]: NCI Yeast Anticancer Drug Screen. Data for the sgs1 mgt1 strain (AID 161).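 Note: 0% = growth of cultures given vehicle only.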 To be noted: S. cerevisiae sgs1 mgt1 strain, at 50.0 µM, hits give high values. Summed up:
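Percent growth inhibition was derived by comparing compound-exposed mutant yeast with vehicle-exposed cultures. The strain carries alterations in DNA damage repair.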

Assay [4] can be described thus: NCI Yeast Anticancer Drug Screen. Data for the cln2 rad14 strain (AID 165).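 Note: 0% = growth equal to vehicle treated cultures.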 Particulars: S. cerevisiae cln2 rad14 strain, at 50.0 µM, hits give high values. Summed up:
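Strain: cln2 rad14 yeast, altered in cell cycle control and DNA damage repair. Read-out: growth inhibition vs vehicle.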

The nature of assay [5]: NCI Yeast Anticancer Drug Screen. Data for the bub3 strain (AID 167). Particulars: S. cerevisiae bub3 mutant strain, at 50.0 µM, hits give high values. In short, it runs like this:
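Whole-cell yeast assay. The mutant strain was incubated with compounds, and growth inhibition was determined by comparison with vehicle-treated cells.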

The nature of assay [6]: NCI Yeast Anticancer Drug Screen. Data for the mlh1 rad18 strain (AID 175). To be noted: S. cerevisiae mlh1 rad18 strain growth inhibition; at 50.0 µM; hits give high values. Summed up:
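A repair-deficient yeast strain is exposed to test compound, and growth is scored relative to vehicle-treated controls.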

`CC(=O)c1ccc(Br)cc1`: the growth inhibition was 2% in assay [1]; -5.5% in assay [2]; -0.65% in assay [3]; 8.7% in assay [4]; 5.75% in assay [5]; 1% in assay [6].
Take `COc1ccc(N)cc1N`: the growth inhibition is 6.8% in assay [1]; 18.1% in assay [2]; 5.5% in assay [3]; -42.4% in assay [4]; 25.5% in assay [5]; 11.1% in assay [6].
Take `CCCCCCCCCCCCCCCC(=O)[O][Hg][c]1ccccc1`: the growth inhibition in assay [1] is 97.6% (active); in assay [2] it was 96.7% (active); in assay [3], 99% (active); in assay [4] it was 98.1% (active); in assay [5] it was 99.2% (active); in assay [6], 98.8% (active).
As to `Oc1ccc(C(c2cc3c(cc2O)OCO3)N2CCNCC2)cc1` (stereo unspecified), the growth inhibition in assay [1] was 21.8%; in assay [2], 25.7%; in assay [3] it was 25.9%; in assay [4] it was -22.2%; in assay [5], 18.5%; in assay [6] it was 31.7%.
As for `CC(=O)c1cn(Cc2ccccc2)c2ccccc12`, the growth inhibition in assay [1] was 5.75%; in assay [2], -14.2%; in assay [3] it was -6.7%; in assay [4], -73.5%; in assay [5] it was -19.6%; in assay [6], -2.9%.
As for `CN1C(=O)c2ccccc2NC(=O)C12OC2c1ccccc1` (stereo unspecified), the growth inhibition was -0.1% in assay [1]; 18% in assay [2]; 11.3% in assay [3]; 10.2% in assay [4]; 18.2% in assay [5]; 8.15% in assay [6].
As for `CC(=O)[O-].CC(=O)[O-].O=C(N/N=C/c1cc(Cl)cc(Cl)c1O)c1ccncc1.[Cu+2]`, the growth inhibition in assay [1] is 2.55%; in assay [2], 2.75%; in assay [3], 10.7%; in assay [4], 51.1%; in assay [5], -4.05%; in assay [6], 9.85%.
Take `O=C(O)C(Br)CBr` (stereo unspecified): the growth inhibition was 4.7% in assay [1]; 17.6% in assay [2]; 27.2% in assay [3]; -13.2% in assay [4]; -1.55% in assay [5]; 34.5% in assay [6].
For the compound `O=C(c1ccccc1)c1c(CC(O)c2ccccc2)n(C(=O)c2ccccc2)c2ccccc12` (stereo unspecified), the growth inhibition in assay [1] was 10.6%; in assay [2], -20.1%; in assay [3] it was -14.3%; in assay [4], -67.2%; in assay [5] it was -22.9%; in assay [6], -13.9%.
As for `CC1C(C)(C)P(=O)(Oc2ccc3ccccc3c2)C1(C)C` (stereo unspecified), the growth inhibition was 71.6% (active) in assay [1]; 55.3% in assay [2]; 84% (active) in assay [3]; 80.7% (active) in assay [4]; 94.4% (active) in assay [5]; 56.6% in assay [6].
As to `Nc1ccc(Oc2ccc(N)cc2)cc1`, the growth inhibition was 3.1% in assay [1]; 10% in assay [2]; 14.6% in assay [3]; 11.7% in assay [4]; 12.4% in assay [5]; 26.1% in assay [6].
In the case of `CC(C)CC1C(=O)NCCC(NC(=O)C(N)Cc2ccc(O)cc2)C(=O)NC(Cc2ccccc2)C(=O)NC(Cc2ccccc2)NC1=O` (stereo unspecified), the growth inhibition is -1.2% in assay [1]; -14.2% in assay [2]; -23.9% in assay [3]; 3.9% in assay [4]; -10.8% in assay [5]; -28.1% in assay [6].
As for `O=[N+]([O-])c1cc2n[nH]nc2c2nonc12`, the growth inhibition in assay [1] was 1.45%; in assay [2], 11.3%; in assay [3], 11.4%; in assay [4], -2.05%; in assay [5] it was 27.1%; in assay [6], 5.7%.
In the case of `CCCCCCNC1C=CCC1` (stereo unspecified), the growth inhibition in assay [1] was -5.75%; in assay [2], -2.55%; in assay [3], -10.9%; in assay [4], -15.6%; in assay [5], 5.15%; in assay [6], 4.25%.
For the compound `O=C(NCCc1ccccn1)c1ccc2cc(C(=O)N3CC(CCl)c4ccc([N+](=O)[O-])cc43)[nH]c2c1` (stereo unspecified), the growth inhibition in assay [1] was 8.65%; in assay [2], -2%; in assay [3] it was 3.95%; in assay [4], 12.4%; in assay [5] it was 2.95%; in assay [6] it was -76.3%.
For `CCC1([N+](=O)[O-])COP(=O)(NCc2ccncc2)OC1` (stereo unspecified), the growth inhibition in assay [1] was 8.4%; in assay [2], -8.4%; in assay [3], -5.95%; in assay [4] it was 10.6%; in assay [5], -5.6%; in assay [6], 12.3%.
On to `COc1ccc(C(C)CNCc2ccccc2)cc1` (stereo unspecified), for which the growth inhibition in assay [1] is 0.3%; in assay [2], -1.35%; in assay [3], 21.1%; in assay [4], -10.8%; in assay [5], -1.7%; in assay [6], -1.45%.
In the case of `CC[N+]1(CC)CC[N+](CC)(CC)CC1` (tested in a mixture with another compound), the growth inhibition in assay [1] is 6.1%; in assay [2], -28.8%; in assay [3], 4.85%; in assay [4], 0.45%; in assay [5], -0.95%; in assay [6] it was 29.1%.
As for `CCCCCCCCCCOC(=O)c1ccccc1C(=O)OCCCCCCCCCC`, the growth inhibition in assay [1] is -22%; in assay [2], -23.9%; in assay [3], -13.8%; in assay [4], 17.3%; in assay [5], -11.2%; in assay [6], -24.6%.
Turning to `CCc1cc(C)cc2[n+]1CC=C2C`, the growth inhibition in assay [1] is 6.45%; in assay [2], 5.1%; in assay [3] it was 6.85%; in assay [4] it was 21.7%; in assay [5], -0.7%; in assay [6] it was 14.5%.
For `CC(=O)CC(C)=O.CC(=O)CC(C)=O.CC(=O)CC(C)=O.[La]`, the growth inhibition was 27.8% in assay [1]; 1.35% in assay [2]; 12.2% in assay [3]; 19.1% in assay [4]; -4.6% in assay [5]; 1.15% in assay [6].
